Compounds without any hit were thinned out: in the full panel of roughly 83,000, 20% have a hit.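 Assay: single dose, 48 h. Readout: percent growth (0 = no net growth; negative = cell death). Active: <10.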 The source made the active and inactive calls.

The test system of this experiment is HL-60(TB) leukemia. Description: NCI-60 one-dose screen, 48 h (100 = growth as untreated, 0 = no growth, -100 = all killed). The settings on record: 10 µM unless noted.
As for `c1ccc(-c2c(-c3ccccc3)[n+](Cc3ccc4ccccc4c3)c(-c3cccc4ccccc34)n2Cc2ccc3ccccc3c2)cc1`, the growth was -46.8% (active). With `CC(=O)OC[Si](C)(C)c1ccccc1`, the growth is 100% (inactive). Under `Cn1cc(-c2nc(-c3c[nH]c4ncccc34)cs2)c2cc(Cl)ccc21` stands 55.8% (inactive); under `CCN(CC)CCCCCCCNc1c2ccc(Cl)cc2nc2ccc(OC)cc12`, -46.9% (active); under `O=C1c2ccc3c4c(ccc(c24)C(=O)N1CCCNCc1ccccc1Cl)C(=O)N(CCCNCc1ccccc1Cl)C3=O`, -55.9% (active).

As to `COC(=O)C1(C)Cc2cc(OC(C)=O)c(OC(C)=O)cc2N1` (stereo unspecified), the growth was 19.8% (inactive).

With `COc1ccc(Cn2cc3c(c2-c2ccccc2)CCc2cnoc2-3)cc1N`, the growth is -19.8% (active).

As for `S=C=Nc1ccc2ccccc2c1`, the growth was 91.7% (inactive). For the compound `COc1ccc(-c2nn(-c3ccccc3)cc2/C=C/C(=O)OCc2cn(-c3ccc(F)c(Cl)c3)nn2)cc1`, the growth is 83.3% (inactive). Under `COc1cc(/C(C#N)=C/c2nc3c(N4CCOCC4)nc(Cl)nc3n2C)cc(OC)c1OC` stands -29% (active); under `CCCN(CCC)C(=O)[C@H](CC)[C@@H]1CC[C@@H](C)[C@@H]([C@H](C)[C@@H](O)[C@@H](C)C(=O)[C@H](CC)C2O[C@]3(C=C[C@@H](O)[C@]4(CC[C@@](C)([C@H]5CC[C@](O)(CC)[C@H](C)O5)O4)O3)[C@H](C)C[C@@H]2C)O1` (stereo partly specified), -47.7% (active); under `COC(=O)C(OC(C)=O)C(OC(C)=O)c1ccc(OC)c(OC)c1` (stereo unspecified), 81.3% (inactive).

For `O=C(c1ccc(Nc2nccc(NCCCNc3ccnc4cc(Cl)ccc34)n2)cc1)N1CCCCC1`, the growth is 22.4% (inactive). Then `O=C(CSc1nc2ccccc2[nH]1)Nc1ccc(-c2nc3ccccc3s2)c(Cl)c1`, with 62% (inactive); and `CC1(C)C2CC=C(/C=N/NC(=O)C3CCC(=O)N3)C1C2` (stereo unspecified), with 101% (inactive). Under `CCCn1cc(/C=N\N=C2\C(=O)Nc3ccc(C)cc32)c2ccccc21` stands -22.6% (active); under `O=c1cc(C(F)(F)F)c2cc(-c3cc4ccccc4c(=O)o3)c(O)cc2o1`, 38.3% (inactive). Under `O=C(NC1CCN(Cc2ccccc2)CC1)c1cc(C(=O)NC2CCN(Cc3ccccc3)CC2)cc(C(=O)NC2CCN(Cc3ccccc3)CC2)c1` stands 64.3% (inactive). Regarding `CC/C=C1/C(=O)C=C[C@@H]1C/C=C\CCCC(=O)O`, the growth was 52.1% (inactive).

As to `Oc1c(CN2CCCC2)cc(COCc2ccc(Br)cc2)c2cccnc12`, the growth is -9.34% (active). For `CN1C(=O)/C(=C/c2ccc(C(=O)Nc3ncc(Cc4ccccc4Cl)s3)cc2)SC1=S`, the growth was 73.1% (inactive). Consider `C[n+]1c2ccccc2c(Nc2ccc(NS(=O)(=O)CCCCN=C(N)N)cc2)c2ccc(N)cc21`, for which the growth was 16.7% (inactive). Then `COc1ccc(C(=O)NNc2nc(Cl)nc(N3CCN(C(c4ccccc4)c4ccccc4)CC3)n2)cc1`, with 21.3% (inactive). Then `CCOC(=O)COc1ccc2c(c1)O/C(=C\c1ccc(O)cc1)C2=O`, with 112% (inactive).

With `CCN(CCNc1ccc(C)c2sc3cc(Cl)ccc3c(=O)c12)CC(C)(C)O`, the growth is 81.4% (inactive). Under `N#Cc1ccc(Oc2ccc3ccc(=O)oc3c2)cc1` stands 82.7% (inactive); under `COc1ccc2c(c1)C(C)Cc1c(Cl)ncnc1N2C` (stereo unspecified), -0.632% (active); under `COc1cc(/C=C2\CCC/C(=C\c3cc(CN4CCCC4)c(O)c(OC)c3)C2=O)cc(CN2CCCC2)c1O`, 5.18% (active). On to `Cc1nc(Nc2ccc(NC(=S)Nc3ccccc3)cc2)nc2nc(Nc3cccc(Cl)c3)[nH]c(=O)c12`, for which the growth was 57.1% (inactive). Under `CCN(CCCOc1ccc2c(Nc3cc(CC(=O)Nc4cccc(F)c4)[nH]n3)ncnc2c1)CCOP(=O)(O)O` stands 34.9% (inactive). For the compound `CN1C(=O)/C(=C\c2nc([P+](c3ccccc3)(c3ccccc3)c3ccccc3)c(N3CCOCC3)o2)SC1=S`, the growth is -15.1% (active). For the compound `O=C1OCC2=C1C(c1cccc(C(F)(F)F)c1)c1cc3c(cc1N2CCO)OCCO3` (stereo unspecified), the growth is -29.5% (active). Turning to `Cc1ccc(C(=O)NCCNc2nccc(-c3c(-c4cccc(F)c4)nc4sccn34)n2)cc1`, the growth was 95.5% (inactive). Under `C=CCN1C(=O)/C(=C/C(=O)OC)S/C1=N\NC(=O)c1cc2ccc1/C=C\c1ccc(cc1)/C=C\2` stands 91.8% (inactive). Under `C=CCC(OC(C)=O)c1ccc(C(C)C)cc1` (stereo unspecified) stands 83.1% (inactive).

As to `CCOC(=O)CNP(=O)(OC[C@@H](Cc1ccccc1)NC(=O)c1cc2ccccc2s1)Oc1ccccc1` (stereo partly specified), the growth is 79.4% (inactive).

For the origin of these results see PubChem BioAssay (NCI).
